We go through 24 molecules from PubChem BioAssay.

Active and inactive are the calls of the source.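 The calls were made as follows: active = inhibition at or above 50% relative to wild type and mutant plate controls; inactive = inhibition below 50%.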

The experiment can be described thus: inhibitors of Chlamydomonas gravitaxis, primary screen, whole organism, Chlamydomonas reinhardtii, WT vs cilia-less mutant, absorbance, 96-well (AID 463189).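 Also: 0% = wild type cc124 cells in DMSO and 100% = ciliumless bld1 mutant cells.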 The settings on record: OD600 absorbance, 2 days, at 10 µM, active compounds read high.
What is called inhibition is the relative decrease from the control value, in per cent. With `CCn1ccnc1CC1COc2ccccc2O1` (centres undefined), the inhibition is 5.81% (inactive).

`N[C@H](C(=O)O)c1cc(O)cc(O)c1`: the inhibition is -2.67% (inactive).

As for `O=c1[nH]c2cc(C(F)(F)F)ccc2n1-c1cc(C(F)(F)F)ccc1O`, the inhibition was -0.852% (inactive).

As for `O=C1NC(c2cccc([N+](=O)[O-])c2)=CCN1c1ccccc1O`, the inhibition was -0.979% (inactive).

As to `Cc1cc(NC(=O)Nc2ccc3c(ccn3C)c2)sn1`, the inhibition is 5.1% (inactive).

As for `Nc1ncnc2c1c(-c1ccc(Oc3ccccc3)cc1)cn2C1CCCC1`, the inhibition is 35.3% (inactive).

For the molecule `C=C1C(=O)O[C@@H]2[C@H]3O[C@]3(C)CCC=C(C)CC[C@@H]12`, the inhibition is 4.91% (inactive).

For `CC(C(=O)O)c1ccc(CC2CCCC2=O)cc1` (centres undefined), the inhibition was -6.18% (inactive).

In the case of `Cc1scc2c1N(C(=O)CN1CCN(C)CC1)c1ccccc1NC2=O`, the inhibition is -1.6% (inactive).

For `NC(=O)c1cnccn1`, the inhibition was 1.54% (inactive).

In the case of `CC(COc1ccc(/C=C/c2ccccc2)cc1)[N+](C)(C)C` (centres undefined), the inhibition was 52% (active).

With `C[C@H](NC(=O)/C(C#N)=C/c1ccc(O)c(O)c1)c1ccccc1`, the inhibition is -0.423% (inactive).

Consider `O=C(O)/C=C/c1cnc[nH]1`, for which the inhibition is 1.11% (inactive).

Turning to `OC(CN1CCN(c2cccc(Cl)c2)CC1)C(c1ccccc1)c1ccccc1` (centres undefined), the inhibition is 4.93% (inactive).

Consider `CCCCCCCCCCCCCCCCCC(=O)NCC(COP(=O)([O-])OCC[N+](C)(C)C)OCC` (centres undefined), for which the inhibition was 9.71% (inactive).

As to `O=C(c1ccc(OCCN2CCCCC2)cc1)c1c(-c2ccc(O)cc2)sc2cc(O)ccc12`, the inhibition was 4.7% (inactive).

Regarding `COc1ccc2c(c1)c(CC(=O)O)c(C)n2C(=O)c1ccccc1`, the inhibition is 2.3% (inactive).

For `Cc1ccc(C(=O)Nc2ccc(S(=O)(=O)O)c3cc(S(=O)(=O)O)cc(S(=O)(=O)O)c23)cc1NC(=O)c1cccc(NC(=O)Nc2cccc(C(=O)Nc3cc(C(=O)Nc4ccc(S(=O)(=O)O)c5cc(S(=O)(=O)O)cc(S(=O)(=O)O)c45)ccc3C)c2)c1`, the inhibition was -3.04% (inactive).

Regarding `NC/C=C/C(=O)O`, the inhibition was 9.04% (inactive).

Consider `NC/C=C\C(=O)O`, for which the inhibition is 3.63% (inactive).

On to `Cc1nc2c([nH]1)c(=O)n(C)c(=O)n2Cc1ccco1`, for which the inhibition is 0.516% (inactive).

In the case of `O=[N+]([O-])c1cccc2c(Br)[nH]nc12`, the inhibition was 136% (active).

With `CC(C)(C)c1ccc(S(=O)(=O)/C=C/C#N)cc1`, the inhibition is 155% (active).

With `c1cnc2c(c1)ccc1cccnc12`, the inhibition is 10.8% (inactive).
